Experiment [1] in a line: growth inhibition of DIPG glioma cells, dose response, cell-based, JHH-DIPG-1, MIPE4.0, CellTiter-Glo, qHTS (AID 1347062; cut-off not given, nearly all actives have AC50 up to about 27 µM;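 for AC50: cells exposed to compound for two days before readout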). The conditions noted are these: JHH-DIPG-1 viability, CellTiter-Glo ATP luminescence. In general terms: ATP-based viability assays read luminescence as a measure of living cells.
A short description of experiment [2]: growth inhibition of DIPG glioma cells, dose response, cell-based, SU-DIPG-IV, MIPE4.0, CellTiter-Glo, qHTS (AID 1347063; cut-off not given, nearly all actives have AC50 up to about 30 µM;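 note: compound exposure lasted 48 hours before the viability readout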). The conditions noted are these: SU-DIPG-IV viability, CellTiter-Glo ATP luminescence.
Experiment [3] can be described thus: viability loss in pontine glioma line – cell-based, SU-DIPG-XXV, MIPE5.0, CellTiter-Glo, qHTS, dose response (AID 1347065).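 Note: cells exposed to compound for 48 hours before ATP readout.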 The conditions noted are these: CellTiter-Glo ATP luminescence.
Experiment [4] is described as follows: SU-DIPG-VI glioma cell viability, MIPE4.0 library, CellTiter-Glo luminescence, qHTS (AID 1347066; cut-off not given, nearly all actives have AC50 up to about 30 µM;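 note: cells exposed to compound for 48 hours before readout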). The conditions noted are these: CellTiter-Glo ATP luminescence.
A short description of experiment [5]: JHH-DIPG-1 glioma cell viability, MIPE5.0 library, CellTiter-Glo luminescence, qHTS (AID 1347067).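 Note: cells exposed to compound for 48 hours before readout.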 The conditions noted are these: JHH-DIPG-1 glioma viability, CellTiter-Glo ATP luminescence.
Experiment [6] in a line: growth inhibition of DIPG glioma cells, dose response, cell-based, SU-DIPG-XIII, MIPE5.0, CellTiter-Glo, qHTS (AID 1347064; cut-off not given, nearly all actives have AC50 up to about 23 µM;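 for AC50: cells exposed to compound for 48 hours before the viability read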). The conditions noted are these: SU-DIPG-XIII viability, CellTiter-Glo ATP luminescence.
Experiment [7] is described as follows: SU-DIPG-XXV glioma cell viability, MIPE5.0 library, qHTS (AID 1347068; cut-off not given, nearly all actives have IC50 up to about 30 µM). On the technique in general: qHTS replaces the single test concentration by a dilution series.
Experiment [8] is described as follows: LFS_MB_1R medulloblastoma cell growth inhibition, synergistic combos for chromothripsis tumors, cisplatin or BGB combos (AID 1671452; in the data active = inhibition above about 80%;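 note: cells exposed for 96 hours before readout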). The conditions noted are these: LFS_MB_1R medulloblastoma cells, stronger effect = higher value.
Experiment [9] is described as follows: CRL2098 osteosarcoma cell growth inhibition, synergistic combos for chromothripsis tumors, BGB or cisplatin IC20 combos (AID 1671454; in the data active = inhibition above about 80%;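 note: cells exposed for 96 h before readout; 0% = vehicle DMSO and 100% = killing by high DMSO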). The conditions noted are these: CRL2098 osteosarcoma cells, drug combinations, stronger effect = higher value.
A short description of experiment [10]: HD-MB03 medulloblastoma cell growth inhibition, synergistic combos for chromothripsis tumors, BGB or cisplatin IC20 combos (AID 1671455; in the data active = inhibition above about 83%;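 note: 0% = vehicle DMSO and 100% = high DMSO as cytotoxic control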). The conditions noted are these: HD-MB03 medulloblastoma cells, stronger effect = higher value.
Experiment [11] can be described thus: UWB1.289 ovarian carcinoma cell growth inhibition, synergistic combos for chromothripsis tumors, BGB or cisplatin combos (AID 1671456; in the data active = inhibition above about 80%;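 note: cells exposed to compound for four days; 0% = vehicle DMSO and 100% = killing by high DMSO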). The conditions noted are these: UWB1.289 ovarian carcinoma cells, stronger effect = higher value.
Experiment [12] is described as follows: LFS_MB_2R medulloblastoma cell growth inhibition, synergistic combos for chromothripsis tumors, cisplatin combos (AID 1671457; in the data active = inhibition above about 80%;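 note: cells exposed to compound for four days before readout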). The conditions noted are these: LFS_MB_2R medulloblastoma cells, stronger effect = higher value.
Experiment [13] in a line: UWB1.289_BRCA1 ovarian cancer growth, cell-based, BGB or cisplatin combinations (AID 1671459; in the data active = inhibition above about 80%). The conditions noted are these: UWB1.289 BRCA1 ovarian carcinoma, drug combinations, stronger effect = higher value.
Experiment [14] can be described thus: human astrocyte viability loss, single and combined drugs, cytotoxicity control for chromothriptic childhood tumor combination screen, cell-based, BGB or cisplatin IC20 combos (AID 1671460; in the data active = inhibition above about 80%;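 note: cells exposed to compounds for 96 hours before viability readout; 0% = vehicle and 100% = killing control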). The conditions noted are these: Human astrocytes, drug combinations, stronger effect = higher value.
The nature of experiment [15]: growth inhibition of BT084 medulloblastoma cells, cell-based, ICGC_MB145, cisplatin and BGB IC40 combos (AID 1671461; in the data active = inhibition above about 80%;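 note: cells exposed to drugs for 96 hours; 0% = vehicle DMSO and 100% = high DMSO full killing control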). The conditions noted are these: drug combinations, stronger effect = higher value.
Experiment [16] in a line: growth inhibition of RCMB18 medulloblastoma cells, cell-based, cisplatin and BGB IC40 combos (AID 1671462; in the data active = inhibition above about 80%;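 note: cells exposed to compound for four days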). The conditions noted are these: stronger effect = higher value.
Experiment [17] can be described thus: growth inhibition of CRL1545 osteosarcoma cells, cell-based, cisplatin and BGB IC20 combos (AID 1671464; in the data active = inhibition above about 80%;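 note: cells exposed to compound for 96 hours before readout; 0% = vehicle DMSO and 100% = high DMSO killing control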). The conditions noted are these: stronger effect = higher value.
Experiment [18] is described as follows: viability rescue of complex I mutant cybrids, primary screen, cell-based, galactose medium, ATP luminescence (AID 1645843;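 active = z-score of at least 1.8 in each of two replicates, scored against plate mean and spread of sample wells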;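 note: positive z means more ATP and so rescue of galactose-driven cybrid death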). The conditions noted are these: complex I mutant cybrid cells, 72 h, stronger effect = higher value.
Experiment [19] concerns the target Mitogen-activated protein kinase 7 (Homo sapiens) (UniProt Q13164). Description: ERK5 transactivation activators in reporter cells, primary screen, cell-based, HTS (AID 1508626;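 active = luciferase signal above three times the same-plate solvent-only control wells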;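 note: luciferase driven by Gal4-ERK5 fusion binding five Gal4 sites before minimal TATA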). The conditions noted are these: HeLa Gal4-ERK5 transactivation, 18 h, at 5 µM, stronger effect = higher value.
Experiment [20] has as its target ATP-dependent translocase ABCB1 (Homo sapiens) (UniProt P08183). Description: MDR1 (ABCB1) efflux transporter inhibition, cell-based (AID 377; in the data active = fluorescence slope change above about 50%). The conditions noted are these: MDR1-expressing cells, fluorescent substrate accumulation slope; stronger effect = higher value; concentration not given here.
Setting [21] is: measured here: combination with cisplatin, at 0.5 µM.
The mark [22] stands for this setting: measured here: combination with cisplatin, at 5 µM.

Results on 9 molecules are retold here after PubChem BioAssay.

Inconclusive results are not listed. The source made the active and inactive calls. Unless noted, no cut-off is given here; in the data, nearly all actives have AC50 up to about 26 µM.

Sequence of Mitogen-activated protein kinase 7 (Homo sapiens) (Q13164 whole entry, looked up, the tested form may be a part): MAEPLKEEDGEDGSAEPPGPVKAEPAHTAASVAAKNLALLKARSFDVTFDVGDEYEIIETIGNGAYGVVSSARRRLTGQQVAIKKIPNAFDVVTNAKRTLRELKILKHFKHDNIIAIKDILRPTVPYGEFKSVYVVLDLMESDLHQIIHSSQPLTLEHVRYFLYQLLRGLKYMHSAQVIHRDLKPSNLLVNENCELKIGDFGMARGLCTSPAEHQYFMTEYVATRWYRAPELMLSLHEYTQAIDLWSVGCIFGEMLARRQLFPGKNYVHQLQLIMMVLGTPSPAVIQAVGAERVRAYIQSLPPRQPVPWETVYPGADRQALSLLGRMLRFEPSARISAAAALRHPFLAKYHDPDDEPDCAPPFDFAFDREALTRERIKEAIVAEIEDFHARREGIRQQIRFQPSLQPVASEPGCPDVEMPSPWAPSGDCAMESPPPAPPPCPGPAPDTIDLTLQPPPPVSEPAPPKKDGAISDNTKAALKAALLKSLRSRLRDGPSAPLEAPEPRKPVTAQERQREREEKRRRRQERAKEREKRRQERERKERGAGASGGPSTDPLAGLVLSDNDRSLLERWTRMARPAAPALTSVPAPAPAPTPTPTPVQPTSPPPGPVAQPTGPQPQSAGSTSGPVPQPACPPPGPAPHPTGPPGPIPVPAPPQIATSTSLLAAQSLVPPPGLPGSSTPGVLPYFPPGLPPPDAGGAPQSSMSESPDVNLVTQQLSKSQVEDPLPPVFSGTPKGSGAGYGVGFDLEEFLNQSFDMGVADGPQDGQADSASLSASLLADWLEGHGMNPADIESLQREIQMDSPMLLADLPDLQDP
Sequence of ATP-dependent translocase ABCB1 (Homo sapiens) (P08183 whole entry, looked up): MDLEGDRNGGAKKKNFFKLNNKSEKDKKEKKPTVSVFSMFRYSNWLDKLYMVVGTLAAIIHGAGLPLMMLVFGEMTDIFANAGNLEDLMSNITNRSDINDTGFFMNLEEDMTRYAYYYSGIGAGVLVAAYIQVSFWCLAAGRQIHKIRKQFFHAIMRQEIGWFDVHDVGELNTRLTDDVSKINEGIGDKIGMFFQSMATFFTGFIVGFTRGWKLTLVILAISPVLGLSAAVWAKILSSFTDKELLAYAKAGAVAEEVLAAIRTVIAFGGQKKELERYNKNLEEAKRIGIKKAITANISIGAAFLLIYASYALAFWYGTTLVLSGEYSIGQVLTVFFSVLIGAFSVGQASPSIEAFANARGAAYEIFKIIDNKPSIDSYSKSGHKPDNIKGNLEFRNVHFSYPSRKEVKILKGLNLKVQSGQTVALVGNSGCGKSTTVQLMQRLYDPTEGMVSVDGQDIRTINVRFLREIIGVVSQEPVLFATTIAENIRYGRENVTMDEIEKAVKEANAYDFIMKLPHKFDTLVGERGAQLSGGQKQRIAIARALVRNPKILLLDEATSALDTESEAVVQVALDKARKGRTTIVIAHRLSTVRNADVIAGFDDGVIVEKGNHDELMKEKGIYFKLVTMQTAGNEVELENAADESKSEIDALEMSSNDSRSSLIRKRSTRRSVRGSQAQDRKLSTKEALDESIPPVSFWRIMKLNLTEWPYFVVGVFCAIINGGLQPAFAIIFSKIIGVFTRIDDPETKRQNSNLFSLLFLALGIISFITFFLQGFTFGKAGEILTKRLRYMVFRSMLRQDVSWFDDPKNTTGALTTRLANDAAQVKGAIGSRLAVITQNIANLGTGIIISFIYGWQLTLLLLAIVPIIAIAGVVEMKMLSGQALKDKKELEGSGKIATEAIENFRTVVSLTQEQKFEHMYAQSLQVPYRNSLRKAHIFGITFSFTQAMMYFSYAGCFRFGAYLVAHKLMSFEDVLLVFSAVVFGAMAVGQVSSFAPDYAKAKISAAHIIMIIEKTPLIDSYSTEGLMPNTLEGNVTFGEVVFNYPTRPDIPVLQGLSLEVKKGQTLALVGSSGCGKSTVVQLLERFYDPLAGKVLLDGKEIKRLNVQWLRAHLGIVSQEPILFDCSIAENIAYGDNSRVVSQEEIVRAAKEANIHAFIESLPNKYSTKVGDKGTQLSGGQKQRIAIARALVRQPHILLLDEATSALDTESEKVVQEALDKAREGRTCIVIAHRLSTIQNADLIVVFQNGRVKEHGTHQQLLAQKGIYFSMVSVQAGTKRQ

On to `Cc1cc(=O)oc2cc(O)ccc12`, for which the molecule was called inactive in [1], in [2], in experiment [3], in [4] and in [5].
As for `O=C(CCCCCCC(=O)Nc1ccccc1)NO`, the concentration at half-maximal activity (AC50) was 3.72 µM (active) in experiment [1], 1.18 µM (active) in experiment [6], 0.833 µM (active) in experiment [3] and 1.48 µM (active) in [5]. For the same molecule, the call in experiment [7] was inactive. Besides, the inhibition in [8] (at 0.5 µM) was 17.4% (inactive); in [8] (measured here: combination with BGB IC40, at 0.05 µM), -3.43%; in experiment [8] (setting [21]) it was 21.7%; in experiment [8] (setting [22]), 83.1%; in experiment [9] (at 0.5 µM), -45.6% (inactive); in experiment [9] (measured here: combination with BGB at IC20, at 0.5 µM), -78.4%. Also, the inhibition in [9] (measured here: combination with cisplatin at IC20, at 0.5 µM) was -12.2%; in experiment [10] (at 0.5 µM), 22% (inactive); in [10] (measured here: combo with BGB at IC20, at 0.5 µM), 21%; in experiment [10] (measured here: combo with cisplatin at IC20, at 0.5 µM), 48.3%; in [11] (at 0.5 µM), 14.7% (inactive); in [11] (measured here: inhibition with BGB combination, at 0.05 µM), -38.8%. Also, the inhibition in experiment [11] (measured here: inhibition with cisplatin combination, at 0.05 µM) is -24.2%; in experiment [12] (at 0.5 µM), -2.63% (inactive); in [12] (setting [21]), 3.49%; in experiment [12] (setting [22]), 79.7%; in [13] (BGB combination, concentration series, at 5 µM) it was 69.1%; in experiment [13] (at 0.5 µM), 9.38% (inactive). The inhibition is 84.7% in experiment [13] (cisplatin combination, concentration series, at 5 µM); -0.71% (inactive) in experiment [14] (at 0.5 µM); -2.1% in [14] (measured here: combo with BGB IC20, at 0.5 µM); -2.33% in experiment [14] (measured here: combo with cisplatin IC20, at 0.5 µM); 10.3% (inactive) in experiment [15] (at 0.5 µM); 36% in [15] (cisplatin combination, at 0.5 µM). The inhibition in [15] (cisplatin combination, at 5 µM) is 98.4%; in [15] (measured here: BGB IC40 combination 0.05 uM, at 0.05 µM), -23.4%; in experiment [15] (single agent, at 5 µM) it was 87.4%; in experiment [16] (at 0.5 µM) it was 14.4% (inactive); in [16] (cisplatin combo, at 5 µM) it was 93.4%; in experiment [16] (measured here: BGB IC40 combination, at 0.05 µM) it was -14.3%. Moreover, the inhibition was 47.6% in [16] (setting [21]); 78.3% in experiment [16] (single agent, at 5 µM); 74.5% (inactive) in [17] (at 0.5 µM); 65.9% in experiment [17] (measured here: with BGB IC20 combination, at 0.5 µM); 78.3% in experiment [17] (measured here: with cisplatin IC20 combination, at 0.5 µM); -34.3% in experiment [17] (single agent, at 0.05 µM). In addition, in experiment [17] (single agent, at 5 µM), the inhibition was 88.9%.
For the molecule `COc1c(C)c2c(c(O)c1C/C=C(\C)CCC(=O)OCCN1CCOCC1)C(=O)OC2`, the molecule was called inactive in [4]. For the same molecule, the z-score in [18] was 1.7 (inactive).
For `Nc1cc(C(Cl)=C(Cl)Cl)c(S(N)(=O)=O)cc1S(N)(=O)=O`, the outcome in experiment [1], in experiment [2], in experiment [6], in experiment [3], in experiment [4] and in [5] was inactive. In addition, the outcome in [7] was inactive.
Consider `COc1ccc2[nH]c(S(=O)Cc3ncc(C)c(OC)c3C)nc2n1` (configuration not stated), for which, in experiment [7], the call was inactive. Further, in experiment [18], the z-score is 0.825 (inactive).
With `CN(N=O)C(=O)N[C@@H]1[C@@H](O)[C@H](O)[C@@H](CO)O[C@@H]1O`, the outcome in [6], in experiment [3], in experiment [5] and in experiment [7] was inactive. Besides, the luciferase signal in [19] was 120 AU (inactive).
`CN(C)CCN(Cc1ccc(Cl)cc1)c1ccccn1`: the fluorescence slope change in experiment [20] is 92.6% (active). In addition, the outcome in experiment [1] and in [4] was inactive.
`Clc1ccc(C(Cn2ccnc2)OCc2ccsc2Cl)c(Cl)c1` (configuration not stated): the molecule was called inactive in experiment [1]. Besides, in experiment [19], the luciferase signal was 72 AU (inactive). Also, the z-score in [18] was -1.6 (inactive).
Consider `CCCCCCCCCCCCCCCCCCCCCCO`, for which the result in experiment [1], in experiment [2], in experiment [6], in [3], in experiment [4] and in experiment [5] was inactive. Moreover, the call in [7] was inactive. Besides, in [19], the luciferase signal was 140 AU (inactive).

As a reminder, the AC50 is the concentration at which the activity in the assay is half-maximal. What is called inhibition is the relative decrease from the control value, in per cent.
